{
  "source": "paper PMC7862700",
  "about": "“An all-to-all approach to the identification of sequence-specific readers for epigenetic DNA modifications on cytosine”",
  "experiment_in_all_cases": "DAPPL (digital affinity profiling via proximity ligation, sequencing); 10 mM Tris-HCl pH 7.5, 50 mM NaCl, 1 mM DTT, 4% glycerol, room temperature, 30 min; GST-TFs on glutathione beads, 16-mer random dsDNA library, 0.1% formaldehyde crosslink after washing; high values mean tight binding",
  "key": {"FEV": {"target": "T1, FEV (Homo sapiens, UniProt Q99581 1-238)", "T1 sequence": "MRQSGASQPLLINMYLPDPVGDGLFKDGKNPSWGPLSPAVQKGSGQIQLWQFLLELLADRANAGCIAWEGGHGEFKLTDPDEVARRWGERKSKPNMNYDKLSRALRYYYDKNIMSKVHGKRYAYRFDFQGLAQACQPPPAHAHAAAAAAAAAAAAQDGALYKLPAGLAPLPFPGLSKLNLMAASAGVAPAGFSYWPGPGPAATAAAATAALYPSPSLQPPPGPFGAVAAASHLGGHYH", "conditions": "protein: recombinant; tags: N-terminal GST; dsDNA, one strand shown", "procedure,_shortened": "(§1)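 Beads coated with glutathione captured GST-fused human transcription factors that had been expressed in yeast, and the factors were then given DNA barcodes and pooled with a tag-only sample. The pools were incubated with 200 nmole of a random double-stranded 16-mer DNA library in Tris/NaCl/DTT/glycerol buffer for 30 min at room temperature, washed, crosslinked with 0.1% formaldehyde and proximity-ligated with BsaI/T4 ligase at 37 °C for 1 h. PCR amplification and Illumina NextSeq500 sequencing came last. Binding signal is each hexamer's read frequency for a factor divided by its frequency for the tag-only sample.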"}, "ETV5": {"target": "ETV5 (Homo sapiens, UniProt P41161 1-510)", "sequence (P41161 whole entry)": "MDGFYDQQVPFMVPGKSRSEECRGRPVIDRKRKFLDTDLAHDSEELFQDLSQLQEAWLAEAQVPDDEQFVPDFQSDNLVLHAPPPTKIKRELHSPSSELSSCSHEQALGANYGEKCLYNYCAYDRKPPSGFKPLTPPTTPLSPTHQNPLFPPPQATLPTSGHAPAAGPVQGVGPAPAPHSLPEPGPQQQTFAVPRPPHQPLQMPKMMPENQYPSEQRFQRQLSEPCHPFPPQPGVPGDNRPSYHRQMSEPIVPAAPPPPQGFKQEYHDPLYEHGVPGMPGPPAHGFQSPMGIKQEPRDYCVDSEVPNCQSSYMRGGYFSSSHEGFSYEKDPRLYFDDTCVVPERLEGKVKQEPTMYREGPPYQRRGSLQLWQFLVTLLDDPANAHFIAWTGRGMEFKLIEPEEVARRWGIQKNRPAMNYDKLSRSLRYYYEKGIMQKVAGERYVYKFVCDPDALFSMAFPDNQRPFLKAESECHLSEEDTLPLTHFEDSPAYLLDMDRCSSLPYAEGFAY", "conditions": "protein: recombinant; tags: N-terminal GST; dsDNA, one strand shown", "procedure,_shortened": "as §1"}, "HSF1": {"target": "HSF1 (Homo sapiens, UniProt Q00613 1-529)", "sequence (Q00613 whole entry)": "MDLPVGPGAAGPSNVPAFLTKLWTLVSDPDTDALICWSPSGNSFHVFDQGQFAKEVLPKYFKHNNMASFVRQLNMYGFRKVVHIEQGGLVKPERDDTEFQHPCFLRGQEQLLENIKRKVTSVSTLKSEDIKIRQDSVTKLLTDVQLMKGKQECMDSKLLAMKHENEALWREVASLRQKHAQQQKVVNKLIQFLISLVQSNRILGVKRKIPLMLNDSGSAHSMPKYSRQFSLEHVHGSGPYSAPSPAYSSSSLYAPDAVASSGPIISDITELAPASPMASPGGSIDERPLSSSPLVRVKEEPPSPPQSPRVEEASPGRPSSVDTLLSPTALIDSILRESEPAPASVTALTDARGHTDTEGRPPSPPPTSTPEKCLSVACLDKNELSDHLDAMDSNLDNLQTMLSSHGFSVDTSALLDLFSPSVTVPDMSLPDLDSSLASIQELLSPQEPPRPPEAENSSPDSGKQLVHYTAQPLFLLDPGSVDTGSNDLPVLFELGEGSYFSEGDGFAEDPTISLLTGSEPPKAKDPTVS", "conditions": "protein: recombinant; tags: N-terminal GST; chain copies: 3; dsDNA, one strand shown", "procedure,_shortened": "as §1"}, "SPIC": {"target": "T2, SPIC (Homo sapiens, UniProt Q8N5J4 1-248)", "T2 sequence": "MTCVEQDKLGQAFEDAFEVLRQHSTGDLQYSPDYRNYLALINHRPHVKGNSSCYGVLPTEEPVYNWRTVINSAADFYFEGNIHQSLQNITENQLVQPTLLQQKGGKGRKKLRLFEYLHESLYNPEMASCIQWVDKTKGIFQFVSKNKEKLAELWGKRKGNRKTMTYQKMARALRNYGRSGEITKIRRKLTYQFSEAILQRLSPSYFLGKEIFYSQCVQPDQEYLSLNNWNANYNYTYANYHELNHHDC", "conditions": "protein: recombinant; tags: N-terminal GST; dsDNA, one strand shown", "procedure,_shortened": "as §1"}, "ELF4": {"target": "ELF4 (Homo sapiens, UniProt Q99607 1-663)", "sequence (Q99607 whole entry)": "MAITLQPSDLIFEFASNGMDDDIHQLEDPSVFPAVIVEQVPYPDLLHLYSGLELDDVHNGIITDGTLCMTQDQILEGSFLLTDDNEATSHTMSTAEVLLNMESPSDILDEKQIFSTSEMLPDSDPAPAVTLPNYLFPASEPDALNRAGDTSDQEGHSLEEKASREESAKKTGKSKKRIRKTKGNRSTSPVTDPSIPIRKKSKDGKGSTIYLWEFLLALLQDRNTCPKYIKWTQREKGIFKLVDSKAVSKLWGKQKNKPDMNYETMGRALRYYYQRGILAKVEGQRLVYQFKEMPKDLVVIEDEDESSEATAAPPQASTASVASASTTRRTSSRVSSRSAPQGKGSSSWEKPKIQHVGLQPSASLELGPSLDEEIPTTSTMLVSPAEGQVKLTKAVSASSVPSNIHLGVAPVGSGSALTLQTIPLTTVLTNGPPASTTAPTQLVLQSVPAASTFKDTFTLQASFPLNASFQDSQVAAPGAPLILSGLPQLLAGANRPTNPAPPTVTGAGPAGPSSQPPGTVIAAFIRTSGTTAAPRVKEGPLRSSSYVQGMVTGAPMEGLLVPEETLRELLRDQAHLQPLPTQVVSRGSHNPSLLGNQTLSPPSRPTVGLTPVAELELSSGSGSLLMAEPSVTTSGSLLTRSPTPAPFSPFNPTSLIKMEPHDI", "conditions": "protein: recombinant; tags: N-terminal GST; dsDNA, one strand shown", "procedure,_shortened": "as §1"}, "ELK4": {"target": "T3, ELK4 (Homo sapiens, UniProt P28324-2 1-405)", "T3 sequence": "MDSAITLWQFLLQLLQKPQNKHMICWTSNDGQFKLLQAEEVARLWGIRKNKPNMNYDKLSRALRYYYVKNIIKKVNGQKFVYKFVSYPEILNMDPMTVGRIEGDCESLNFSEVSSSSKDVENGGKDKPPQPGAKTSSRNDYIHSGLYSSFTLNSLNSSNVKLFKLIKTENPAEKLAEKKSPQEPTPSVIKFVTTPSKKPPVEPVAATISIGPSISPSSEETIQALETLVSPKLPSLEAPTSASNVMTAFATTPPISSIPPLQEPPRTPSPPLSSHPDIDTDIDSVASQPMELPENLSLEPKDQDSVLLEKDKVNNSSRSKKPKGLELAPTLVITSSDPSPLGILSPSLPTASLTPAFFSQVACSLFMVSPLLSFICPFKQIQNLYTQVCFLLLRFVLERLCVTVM", "conditions": "protein: recombinant; tags: N-terminal GST; dsDNA, one strand shown", "procedure,_shortened": "as §1"}, "ETV2": {"target": "T4, ETV2 (Homo sapiens, UniProt O00321 1-342)", "T4 sequence": "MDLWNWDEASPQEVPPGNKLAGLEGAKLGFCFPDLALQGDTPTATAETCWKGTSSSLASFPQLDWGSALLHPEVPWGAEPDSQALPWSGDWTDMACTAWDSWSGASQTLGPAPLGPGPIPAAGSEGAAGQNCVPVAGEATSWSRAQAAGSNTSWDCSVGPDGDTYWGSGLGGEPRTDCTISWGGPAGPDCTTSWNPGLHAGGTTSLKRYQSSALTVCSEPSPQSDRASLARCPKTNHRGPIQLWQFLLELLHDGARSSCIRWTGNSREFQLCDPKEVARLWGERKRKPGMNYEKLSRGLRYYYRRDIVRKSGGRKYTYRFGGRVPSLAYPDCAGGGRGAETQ", "conditions": "protein: recombinant; tags: N-terminal GST; dsDNA, one strand shown", "procedure,_shortened": "as §1"}, "ELF3": {"target": "T5, ELF3 (Homo sapiens, UniProt P78545 1-371)", "T5 sequence": "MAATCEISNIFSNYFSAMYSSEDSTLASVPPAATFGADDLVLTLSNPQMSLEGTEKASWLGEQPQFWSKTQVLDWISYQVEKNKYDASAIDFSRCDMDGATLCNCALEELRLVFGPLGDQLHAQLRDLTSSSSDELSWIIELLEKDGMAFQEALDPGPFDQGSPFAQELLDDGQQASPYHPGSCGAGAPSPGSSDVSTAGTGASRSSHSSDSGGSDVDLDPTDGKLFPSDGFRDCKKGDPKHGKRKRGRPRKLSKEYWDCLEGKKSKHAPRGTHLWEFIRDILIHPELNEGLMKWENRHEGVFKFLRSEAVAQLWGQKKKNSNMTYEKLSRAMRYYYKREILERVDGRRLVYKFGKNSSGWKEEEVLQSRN", "conditions": "protein: recombinant; tags: N-terminal GST; dsDNA, one strand shown", "procedure,_shortened": "as §1"}, "CRX": {"target": "CRX (Homo sapiens, UniProt O43186 1-299)", "sequence (O43186 whole entry)": "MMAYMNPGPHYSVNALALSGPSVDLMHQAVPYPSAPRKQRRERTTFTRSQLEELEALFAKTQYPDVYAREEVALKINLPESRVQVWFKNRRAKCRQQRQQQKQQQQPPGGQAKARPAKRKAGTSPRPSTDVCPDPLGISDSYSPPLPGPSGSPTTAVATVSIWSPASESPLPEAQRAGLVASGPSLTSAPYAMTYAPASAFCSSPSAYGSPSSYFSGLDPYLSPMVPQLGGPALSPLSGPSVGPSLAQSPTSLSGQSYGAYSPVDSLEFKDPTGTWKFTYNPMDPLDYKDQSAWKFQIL", "conditions": "protein: recombinant; tags: N-terminal GST; dsDNA, one strand shown", "procedure,_shortened": "as §1"}},
  "data": [
    {"sequence": "ACGTTT", "values": [
      {"measurement": "binding signal", "setting": "FEV", "value": "1.22 fold enrichment (6-mer frequency, TF over GST control)"},
      {"measurement": "binding signal", "setting": "ETV5", "value": "1.15 fold enrichment (6-mer frequency, TF over GST control)"},
      {"measurement": "binding signal", "setting": "HSF1", "value": "1.05 fold enrichment (6-mer frequency, TF over GST control)"},
      {"measurement": "binding signal", "setting": "SPIC", "value": "1.29 fold enrichment (6-mer frequency, TF over GST control)"},
      {"measurement": "binding signal", "setting": "ELF4", "value": "1.14 fold enrichment (6-mer frequency, TF over GST control)"},
      {"measurement": "binding signal", "setting": "ELK4", "value": "1.22 fold enrichment (6-mer frequency, TF over GST control)"},
      {"measurement": "binding signal", "setting": "ETV2", "value": "1.18 fold enrichment (6-mer frequency, TF over GST control)"},
      {"measurement": "binding signal", "setting": "ELF3", "value": "1.08 fold enrichment (6-mer frequency, TF over GST control)"},
      {"measurement": "binding signal", "setting": "CRX", "value": "1 fold enrichment (6-mer frequency, TF over GST control)"}
    ]}
  ]
}
